CYP2C19 activ: human CYP2C19 activators, primary screen, biochemical, luminescence; Cytochrome P450 2C19 (Homo sapiens), P33261; recombinant CYP2C19, luciferin-H EGE luminescence; stronger effect = higher value; 0 = fully inhibited enzyme, 1 = untreated enzyme; activation factor at 5 µM; 96,000 tested, under 10 active; AID 1025, 2008;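 active = activation factor of at least 2 at 5 µM in the primary screen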;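 also: 0 = wells with 2.5 mM tranylcypromine and 1 = vehicle-only wells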
Target sequence (P33261 whole entry, looked up): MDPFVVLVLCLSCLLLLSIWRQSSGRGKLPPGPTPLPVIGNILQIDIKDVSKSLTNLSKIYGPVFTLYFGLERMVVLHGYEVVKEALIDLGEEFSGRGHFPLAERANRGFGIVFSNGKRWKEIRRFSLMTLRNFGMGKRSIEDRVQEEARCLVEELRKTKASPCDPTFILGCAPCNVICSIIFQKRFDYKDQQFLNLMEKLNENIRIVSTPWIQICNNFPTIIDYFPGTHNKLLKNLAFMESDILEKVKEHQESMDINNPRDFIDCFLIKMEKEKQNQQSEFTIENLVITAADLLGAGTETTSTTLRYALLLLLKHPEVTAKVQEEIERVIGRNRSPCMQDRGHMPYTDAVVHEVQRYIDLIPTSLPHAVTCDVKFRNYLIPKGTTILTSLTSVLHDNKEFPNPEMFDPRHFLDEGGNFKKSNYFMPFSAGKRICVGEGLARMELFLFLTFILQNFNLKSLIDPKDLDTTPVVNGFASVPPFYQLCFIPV
CD11b adhes enh: enhancers of CD11b/CD18 adhesion to fibrinogen, primary screen, K562 cells, luminescence. activation, % at 10 µM. Integrin beta-2 (Homo sapiens) + Integrin alpha-M (Homo sapiens), P05107+P11215. hit rate 0.07% among 93,000. ATPlite luminescence;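 active = 10 µM primary screen giving 50% or more activity, confirmed by 40% or more on retest at that dose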
Mac1 fbg inh: inhibitors of CD11b/CD18 adhesion to fibrinogen, primary screen, K562 cells, luminescence; Integrin beta-2 (Homo sapiens) + Integrin alpha-M (Homo sapiens), P05107+P11215; ATPlite luminescence; Mn2+ added to activate the integrin; inhibition, % at 10 µM; hit rate 0.54% among 93,000; AID 1497, 2009;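 active = primary inhibition of 50% or more at 10 µM, then 40% or more on retest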
CYP2C19 inhib: blockers of cytochrome P450 2C19 activity – biochemical, luminescence, ADME assay, primary screen; P33261; CYP2C19 Supersomes, luciferin-H EGE luminescence, 30 min; inhibition, % at 5 µM; hit rate 21% among 96,000; AID 778, 2007;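 active = CYP2C19 inhibition above a set limit at 5 µM in the primary screen, cut at about 50% in these data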;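 also: plate controls were negative control wells for no effect and 2.5 mM tranylcypromine positive control for full effect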
CYP2C9 activ: human CYP2C9 activators, primary screen, biochemical, luminescence; recombinant CYP2C9, luciferin-H conversion; stronger effect = higher value; factor 1 = untreated enzyme, 0 = blocked; hit rate 1.4% among 96,000; activation factor at 5 µM;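 active = activation factor of 2 or more for CYP2C9 at a 5 µM dose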;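 also: 0 = sulfaphenazole-blocked wells and 1 = vehicle-only wells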
CYP2C9 inh: blockers of cytochrome P450 2C9 activity – biochemical, luminescence, ADME assay, primary screen. CYP2C9 Supersomes, luciferin-H conversion. hit rate 20% among 96,000. inhibition, % at 5 µM. P11712;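 active = blocking of liver enzyme CYP2C9 beyond about 50% at 5 µM, limit read from the data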
* hit, by the source's call; . = not tested or not shown. Only some compounds are listed: those with a hit (about 28% of all), similar ones and a draw of the others.

SMILES | CYP2C19 activ | CD11b adhes enh | Mac1 fbg inh | CYP2C19 inhib | CYP2C9 activ | CYP2C9 inh
O=C1c2ccccc2NC(c2ccccc2)N1/N=C/c1ccccc1 (stereo not drawn) | 0.7 | 2 | 3 | 34 | 0.1 | 87*
COCCNC(=O)Cn1nc(C(F)(F)F)c(Br)c1C | 0.6 | . | . | 35 | 0.5 | 52*
O=C(COC(=O)CCc1nc2ccccc2s1)Nc1cccc(S(=O)(=O)N2CCOCC2)c1 | 0.8 | -1 | -14 | 16 | 2.1* | -111
O=C(CCCOc1ccc(Cl)cc1)N1CCCCC1 | 0 | 4 | 13 | 98* | 0.6 | 40
O=C(N1CCOCC1)N(CCN1CCOCC1)Cc1cccc(Cl)c1 | 1 | -4 | -2 | -1 | 1.1 | -7
CC(C)c1nnc(NC(=O)CCC(=O)N2CCN(c3ccccn3)CC2)s1 | 1 | . | . | 1 | 1 | -4
O=C(c1cc2c(ccc3ccccc32)o1)N1CCN(c2ncc(C(F)(F)F)cc2Cl)CC1 | 0.8 | -3 | 20 | 17 | 1 | 2
CCOC(=O)c1c(C)n(C)c2ccc(OCC(O)CN3CCN(C)CC3)cc12 (stereo not drawn) | 0.8 | 5 | -6 | 19 | 0.9 | 8
COc1ccccc1CNC(=O)CSc1nc(-c2ccccc2)cn1N | 0.1 | 1 | -2 | 93* | 0.1 | 87*
COc1cc([C@H]2[C@@H]3CCCC[C@]3(O)CCN2Cc2ccccc2F)ccc1O | 0.2 | 0 | -9 | 83* | 0.6 | 37
COc1cccc(OC)c1OCCCCCc1c(C)n[nH]c1C | 0.1 | 54 | 17 | 86* | 0.7 | 32
Cc1ccc(NC(=O)c2cc3nc(C)cc(C)n3n2)cc1 | 1 | -2 | 6 | -4 | 1 | 5
CS(=O)(=O)NCCC1=CCCCC1 | 0.9 | -3 | 3 | 6 | 1 | 1
CCN(CC)S(=O)(=O)c1cccc(C(=O)NC(Cc2c[nH]c3ccccc23)c2nnc3n2CCCCC3)c1 (stereo not drawn) | 0.9 | . | . | 6 | 0.8 | 18
C=CCNc1nc2c(c(=O)n(C)c(=O)n2C)n1CCCCCC | 0.6 | -4 | 68* | 36 | 0.6 | 40
COc1cc(CC(=O)Oc2ccc3c(c2)OCO3)cc(OC)c1OC | 1.2 | 2 | -1 | -17 | 1.2 | -18
COc1ccc(N=CC2=C(O)c3ccccc3C2=O)c(OC)c1 | 0.2 | . | . | 78* | 0.9 | 13
COC(=O)C(C)Sc1nc2c(cnn2-c2ccc(C)cc2)c(=O)[nH]1 (stereo not drawn) | 0.9 | . | . | 6 | 0.6 | 41
Cc1ccc(C(=O)Nc2ccccc2N2CCN(C(=O)C(C)C)CC2)cc1C | 0.2 | -1 | 8 | 76* | 0.1 | 89*
Fc1ccc(NC(=S)NCc2ccccn2)cc1 | 0.9 | . | . | 13 | 1 | -2
C=CCn1c(SCCCC)nc(O)cc1=O | 0.9 | -11 | 17 | 9 | 1 | 2
COc1cc(NC(=O)c2ccc(-c3ccc(Br)cc3)o2)ccc1NC(=O)C(C)C | 0.5 | 8 | 7 | 54* | 0.6 | 43
Cc1ccc(-c2nsc3c(N4CCN(C(=O)c5ccco5)CC4)ncnc23)cc1 | 0.9 | -3 | -4 | 10 | 0.8 | 23
CCOC(=O)C1CCCN(C(=O)c2sc3nc(-c4ccc(OC)cc4)cn3c2C)C1 (stereo not drawn) | 0.6 | . | . | 43 | 0.6 | 39
CC1(C)CC(=O)C2=C(C1)N(Cc1ccco1)C(=O)NC2(C(F)(F)F)C(F)(F)F | 1 | -6 | -13 | 4 | 0.9 | 7
SMILES | CYP2C19 activ | CD11b adhes enh | Mac1 fbg inh | CYP2C19 inhib | CYP2C9 activ | CYP2C9 inh
Cc1ccc(S(=O)(=O)NC(CC(C)C)C(=O)Nc2nccs2)cc1 (stereo not drawn) | 0.6 | -2 | -4 | 43 | 0.2 | 81*
CCOC(=O)C1C(c2cccc(Cl)c2Cl)NC(=O)NC1(O)C(F)(F)F (stereo not drawn) | 0.8 | -4 | 14 | 21 | 1 | 1
O=C(CNS(=O)(=O)c1ccccc1)N/N=C\c1ccc(Cl)cc1 | . | -1 | 0 | . | . | .
CCCCCCCn1ccc(=N)cc1 | 1.3 | -6 | 83* | -28 | 0.6 | 38
CC(OC(=O)Cn1c(C(F)(F)F)nc2ccccc21)C(=O)N1CCCc2ccccc21 (stereo not drawn) | 0.8 | -1 | -4 | 17 | 0.5 | 52*
CCN(C(=O)c1cc(Cl)ccc1OC)c1ccccc1 | 0.3 | 2 | -11 | 72* | 0.6 | 45
COc1ccc(-c2nnc(SCC(=O)Nc3ccccc3)n2C)cc1 | 0.9 | 0 | 45 | 11 | 0.8 | 20
CC1CCCN(c2nc3ccccc3nc2C(C#N)S(=O)(=O)c2cccs2)C1 (stereo not drawn) | 1 | -4 | 4 | 3 | 0.3 | 75*
CCOc1ccc(S(=O)(=O)n2c(C)nc3ccccc32)cc1 | 0.6 | 3 | -3 | 42 | 0.6 | 41
OC(COCc1cccs1)CN1CCN(c2ccccn2)CC1 (stereo not drawn) | 1 | -4 | -7 | 0 | 1.1 | -10
CC(C)CC(c1nnnn1C1CCCC1)N1CCN(c2ccccc2F)CC1 (stereo not drawn) | 1 | 2 | -19 | -1 | 0.9 | 9
O=C(NCCOc1ccccc1)C(c1ccccc1)c1ccccc1 | 0.9 | 1 | -2 | 12 | 0.8 | 21
Cc1c(NC(=O)c2ccc3c(c2)OCO3)cccc1-c1nc2ccccc2o1 | 0.5 | 4 | 29 | 50 | 0.3 | 69*
COc1ccc(C2=NOC(C(=O)NCc3ccccc3)C2)cc1 (stereo not drawn) | 0.7 | 2 | 10 | 34 | 1.4 | -36
CCN=C1SC(CC(=O)Nc2sc(C)c(C)c2C(=O)OC)C(=O)N1CC (stereo not drawn) | 0.6 | -2 | -3 | 42 | 0.8 | 17
COc1ccc(OC)c(-n2c(SCC(N)=O)nnc2-c2c[nH]c3ccccc23)c1 | 0.6 | 0 | -5 | 39 | 0.4 | 58*
O=CN(Cc1ccco1)C1(C(=O)NC2CCCCC2)CCCCC1 | 0.9 | -1 | 5 | 13 | 1.1 | -10
O=C(O)CCCCCNCc1ccncc1 | 1.1 | -2 | 3 | -13 | 1 | -4
O=C(NC1CSC/C1=N\O)c1ccccc1 (stereo not drawn) | 0.9 | -4 | -12 | 13 | 0.9 | 6
CCC(C)(C)n1nnnc1C(c1ccncc1)N1CCN(c2cccc(OC)c2)CC1 (stereo not drawn) | 0.2 | 8 | -10 | 84* | 0.1 | 92*
C=CCNC(=O)c1onc(CSc2ccc(F)cc2)c1C(=O)O | 0.9 | . | . | 13 | 0.8 | 22

Bioassay records from PubChem.
